KB-3-1 tox: qHTS assay for MDR1-selective chemotherapeutics: Primary screen using the parental adenocarcinoma cell KB-3-1 | Potency, µM (doses to about 46.1 µM), actives largely listed as cytotoxic | KB-3-1 viability, CellTiter-Glo ATP luminescence, 72 h | 400,000 compounds, 1.4% hits; further: nearly all actives have a fitted effect of over 60% in size
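Cells are dispensed, compounds pinned in, plates held at 37 °C for 72 h, then CellTiter-Glo is added and luminescence read after 10 minutes. Cell line: parental KB-3-1 in phenol-red-free DMEM, 10% FBS.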
SW480 rereplic: A quantitative high throughput screen for small molecules that induce DNA re-replication in SW480 colon adenocarcinoma cells; SW480 DNA re-replication, Hoechst DNA content imaging, 48 h; Potency, µM (highest dose often 46.1 µM), hits mostly activators; 340,000 compounds, 1.8% hits; AID 624297, 2012; further: nearly all actives have a fitted effect of over 55% in size
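Quantitative HTS format with DMSO vehicle controls; 48 hr drug incubation at 37 C, then 40 min Hoechst staining and scanning imager measurement at 405 nm excitation.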
HT1080 IDH1KD tx: qHTS for induction of synthetic lethality in tumor cells producing 2HG: qHTS for the HT-1080-IDH1KD cell line. HT-1080 IDH1 knockdown viability, ATP luminescence, 48 h. Potency, µM (series often up to 46.1 µM), most hits filed as cytotoxic. 360,000 compounds, 2% hits. AID 686971, 2013
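After a 2 h attachment period, IDH1KD HT-1080 cells took pin-transferred compound for 48 h at 37 °C; ATP-based luminescence after 10 min room-temperature reagent incubation reported viability.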
HT1080-NT tox: qHTS for induction of synthetic lethality in tumor cells producing 2HG: qHTS for the HT-1080-NT fibrosarcoma cell line; HT-1080-NT fibrosarcoma viability, CellTiter-Glo ATP luminescence, 48 h; Potency, µM (doses to about 46.1 µM), most hits filed as cytotoxic; 360,000 compounds, 1.6% hits; AID 686970, 2013;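 further: NT is the 2HG producing partner of a matched IDH1 knockdown line; nearly all actives have a fitted effect of over 55% in size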
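Fibrosarcoma NT cells, 750 per well in 5% FBS RPMI, were exposed to compound for 48 hours. Viability: CellTiter-Glo luminescence.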
KB-V1 MDR tox: qHTS assay for MDR1-selective chemotherapeutics: Primary screen using the drug-selected MDR subline cells KB-V1; KB-V1 MDR cells viability, CellTiter-Glo, 72 h; Potency, µM (doses to about 46.1 µM), actives largely listed as cytotoxic; 400,000 compounds, 3.4% hits; further: nearly all actives have a fitted effect of over 60% in size
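Following 72 h at 37 degrees C with compound, KB-V1 cell viability was read by CellTiter-Glo luminescence, medium being phenol-red-free DMEM plus 10% FBS; concentration-response parameters came from normalized, curve-fitted qHTS data.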
MCF10A rereplic: A quantitative high throughput screen for small molecules that induce DNA re-replication in MCF 10a normal breast cells; MCF 10A DNA re-replication, Hoechst nuclear intensity, 48 h; Potency, µM (highest dose often 46.1 µM), actives largely listed as activators; 350,000 compounds, 2.9% hits; AID 624296, 2012; further: nearly all actives have a fitted effect of over 50% in size
Numbers stand for hits; 0 = inactive; ? = inconclusive; - = no result shown; [ ] = remark or other dose. Shown are actives, neighbours in structure and some others; about 8% of the full set was active somewhere. The call rests on the fitted dose curve; in most records, active means well fitted curve in the direction sought with a large enough effect; inconclusive means small, poorly fitted or top-dose-only effect, or another doubt; inactive means no such curve, though single readings can be large; an effect the other way counts as inactive or inconclusive.

SMILES	KB-3-1 tox	SW480 rereplic	HT1080 IDH1KD tx	HT1080-NT tox	KB-V1 MDR tox	MCF10A rereplic
Cc1cc(C)c(C#N)c(Oc2ccc(O)cc2)n1	0	0	0	?	0	0
COc1cccc(C2=CC(c3ccc(N(C)C)cc3)n3nnnc3N2)c1 (centres undefined)	18µM	?	?	0	13µM	16µM
CCN(CC)S(=O)(=O)c1ccc(Cl)c(NC(=S)NC(=O)C2CCCC2)c1	0	4.6µM	?	0[9.24 µM]	0	?
COc1cc(S(=O)(=O)N2CCN(Cc3ccccc3)CC2)ccc1Br	0	?	0	0	0	10.3µM
CCN(CC)CCn1c(NCc2ccccn2)nc2ccccc21	0	0	0	0	0	0
COc1ccc(C(=O)c2cn(Cc3ccccc3F)c3cc4c(cc3c2=O)OCO4)cc1	0	-	-	-	0	-
O=C(COc1ccc(F)cc1)Nc1ccc2nc(SCCOc3ccccc3)sc2c1	0	-	-	-	0	-
CC(=O)OC(C(=O)NC1CCCCC1)c1ccccc1F (centres undefined)	0	0	0	0	?	0
Cc1nc2c3ccccc3nc(SCC(=O)c3ccc(Cl)cc3)n2n1	0	0	0	0	10µM	?
Cc1cc(O)c(-c2cc(C(=O)Nc3ccc(S(=O)(=O)N4CCOCC4)cc3)[nH]n2)cc1C	?	?	10µM	14µM	?	?
COc1ccccc1N(CC(=O)NCCSCc1cccc(C)c1)S(=O)(=O)c1ccccc1	?	0	0	0	?	18µM
COc1ccc(N=C2C(=O)N3c4c(cccc42)C(C)=CC3(C)C)cc1	0	21µM	0	0	?	21µM
COc1ccc2cc(CN(CC3CCCO3)S(=O)(=O)c3ccccc3)c(=O)[nH]c2c1 (centres undefined)	0	0	0	0	21µM	0
C/C(=N\NC(=S)Nc1cccc(C)c1)c1cc2ccccc2o1	0	0	0	0	0	14.1µM
COc1cccc(NC(=O)[C@@H]2CCCN2C(=O)C2CCN(S(=O)(=O)c3ccc(C)cc3)CC2)c1	0	0	0	?	18.4µM	0
CCOc1cc(/C=C2/C(=O)ON=C2C)ccc1OCc1ccccc1F	0	23µM	?	0	?	?
COc1ccc(C(=O)OCCc2cc3ccccc3c(=O)o2)cc1	0	0	0	0	0	0
CCCOc1ccc(C(O)CCNC(CC(=O)O)c2ccccc2)cc1 (centres undefined)	0	0	0	0	0	0
C=CCS(=O)(=O)N1CCCC(Cc2ccccc2C)(C(=O)OCC)C1 (centres undefined)	0	0	0	0	0	0
Cc1ccc(NC(=S)NNC(C)(C)C)cc1	0	?	18.4µM	?	0	0
COc1ccc(-c2ccc3c(c2)S(=O)(=O)c2cccc(C(=O)NC4CCCC4)c2C3=O)cc1OC	0	0	0	0	0	?
CS(=O)(=O)N1CCCC(c2nc(-c3ccc(S(=O)(=O)NCc4ccccc4)cc3)no2)C1 (centres undefined)	?	0	?	?	3.26µM	?
CCOC(=O)C1=C(CSc2nc(-c3ccccc3)ccc2C#N)OC(N)=C(C#N)C1c1cccnc1 (centres undefined)	0	?	0	0	0	?
COc1ccccc1CNC(=O)C1CC2Cn3c(nc4ccccc43)C2N1C (centres undefined)	0	0[9.22 µM]	0	0	?	0
C[C@]12c3[nH]c4ccccc4c3CCN1C(=O)C(CC(=O)NCc1cccc(C(F)(F)F)c1)C[C@@H]2C(=O)N1CCCCC1 (some centres undefined)	0	0	?	0	0	?
CCOc1ccccc1C(=O)Nc1cc(OC)ccc1OC	0	0	?	0	14.6µM	0
CCOC(=O)/C(=C\c1cn(C)c2ccccc12)[N+](=O)[O-]	0	?	0	0	0	?
